In all, about 1,500 compounds went through this assay and about 390 (26%) were called active. How the calls were made is not given here. These entries were drawn from the full list. Potency and affinity values are given separately.
What follows are molecules tested against Histone-lysine N-methyltransferase NSD2 (Homo sapiens) (UniProt O96028) (assay: NSD2 methyltransferase inhibitors, dose response, biochemical, AlphaScreen, cherry-picked samples (AID 1053173)). Settings: NSD2 H4 peptide methylation, 120 min; series mostly up to 10 µM.
Chain of Histone-lysine N-methyltransferase NSD2 (Homo sapiens) (O96028 whole entry, looked up): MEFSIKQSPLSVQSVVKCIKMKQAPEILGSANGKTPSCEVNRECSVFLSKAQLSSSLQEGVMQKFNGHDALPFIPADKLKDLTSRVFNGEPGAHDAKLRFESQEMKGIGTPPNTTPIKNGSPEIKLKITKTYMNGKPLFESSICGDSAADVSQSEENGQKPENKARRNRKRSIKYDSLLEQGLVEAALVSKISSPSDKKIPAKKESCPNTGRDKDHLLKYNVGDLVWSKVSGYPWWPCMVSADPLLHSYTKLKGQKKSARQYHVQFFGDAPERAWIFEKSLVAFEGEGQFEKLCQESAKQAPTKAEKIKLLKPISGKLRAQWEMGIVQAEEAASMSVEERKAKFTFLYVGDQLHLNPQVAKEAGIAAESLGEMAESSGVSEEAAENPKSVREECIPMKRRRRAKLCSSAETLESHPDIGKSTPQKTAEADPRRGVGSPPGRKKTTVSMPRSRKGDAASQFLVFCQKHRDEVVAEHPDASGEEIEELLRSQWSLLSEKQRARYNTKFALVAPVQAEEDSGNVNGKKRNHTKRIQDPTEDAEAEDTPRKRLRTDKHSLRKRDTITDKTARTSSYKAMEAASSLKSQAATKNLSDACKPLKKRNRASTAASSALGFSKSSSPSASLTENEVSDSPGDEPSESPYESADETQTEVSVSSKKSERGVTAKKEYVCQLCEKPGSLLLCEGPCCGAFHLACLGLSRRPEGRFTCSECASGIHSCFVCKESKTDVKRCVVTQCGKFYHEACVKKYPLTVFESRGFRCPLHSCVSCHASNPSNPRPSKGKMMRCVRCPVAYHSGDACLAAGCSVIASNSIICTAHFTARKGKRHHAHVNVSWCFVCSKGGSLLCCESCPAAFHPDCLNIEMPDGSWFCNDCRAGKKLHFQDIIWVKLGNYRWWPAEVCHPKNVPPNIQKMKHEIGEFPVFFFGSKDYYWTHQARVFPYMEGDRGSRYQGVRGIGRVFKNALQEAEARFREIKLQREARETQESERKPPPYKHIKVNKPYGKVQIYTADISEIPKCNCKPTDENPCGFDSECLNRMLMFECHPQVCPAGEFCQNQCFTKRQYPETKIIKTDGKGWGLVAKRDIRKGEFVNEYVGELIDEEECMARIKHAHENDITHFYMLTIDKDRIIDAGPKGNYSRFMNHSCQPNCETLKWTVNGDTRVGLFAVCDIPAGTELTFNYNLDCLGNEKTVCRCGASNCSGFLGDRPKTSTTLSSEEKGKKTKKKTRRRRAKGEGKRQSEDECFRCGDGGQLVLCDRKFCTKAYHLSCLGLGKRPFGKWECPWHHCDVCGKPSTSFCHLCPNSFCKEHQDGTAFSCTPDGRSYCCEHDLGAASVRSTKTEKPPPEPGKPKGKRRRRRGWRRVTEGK

outcome, inactive:
COc1ccc(-c2ncncc2-c2ccccc2)c(O)c1
O=C1C=CC(=O)N1c1ccc(N2CCCCC2)cc1
Cc1c([N+](=O)[O-])cc(N2C(=O)C=CC2=O)cc1[N+](=O)[O-]
CCOC(=S)SCC(=O)Nc1nc(C)c(C)s1
O=C(Nc1nnc(SCc2cccc3ccccc23)s1)C1COc2ccccc2O1 (stereo not given)
NC(=O)C1Cc2ccccc2CN1S(=O)(=O)c1ccc(Cl)s1 (stereo not given)
COc1ccccc1N(C)S(=O)(=O)c1ccc(C(=O)NC2CCCCCC2)cc1
COc1cc(OC)c(C(=O)OC(C)C(=O)NCc2ccc3c(c2)OCO3)cc1OC (stereo not given)
C/C(=N\NC(=O)c1nnn(-c2nonc2N)c1C)c1ccc(-c2ccccc2)cc1
CC(=O)c1c(C)[nH]c(C(=O)Nc2ccc(C)cc2Br)c1C
O=C(O)c1cc(N/N=C/c2ccc3c(c2)OCO3)ccc1Cl
O=c1cc(C=NNc2ccccc2)[nH]c(=O)[nH]1
Cc1noc(C)c1S(=O)(=O)N1CCN(S(=O)(=O)c2ccccc2C#N)CC1
CCCC(CCC(=O)Nc1cccc([N+](=O)[O-])c1)C(=O)O (stereo not given)
COc1cc(C(=O)Oc2cccc(/C=N/NC(=O)c3cccnc3)c2)cc(OC)c1OC
CNC(=S)NC(CC(=O)OC)c1ccc2c(c1)OCO2 (stereo not given)
CC[n+]1c(/C=C/Nc2ccccc2)oc2ccccc21
Cc1cc(Cl)c(OCCN2C(=O)NC(C)(C)C2=O)c(Br)c1
COc1ccc(/C=C/C(=O)OCC(=O)NCC2CCCO2)cc1 (stereo not given)
COc1ccccc1CN(Cc1cc2cc3c(cc2[nH]c1=O)OCCO3)Cc1nnnn1Cc1ccco1
CCOC(=O)CN(C(=O)COc1nc(-c2ccccc2)cc(C)c1C#N)c1ccccc1
COc1ccc(C(=O)Cc2nnc(C)s2)cc1
COc1cc(N)c(C(=O)c2nccc3cc(OC)c(OC)cc23)cc1OC
COc1ccc(C(=O)Nc2ccc3[nH]ccc3c2)cc1OC
C/C(=N/NC(=O)CCc1ccccc1)c1ccco1
Cc1ccccc1NC(=O)CN1CCC(C(=O)c2ccc3c(c2)OCCO3)CC1
COc1ccc(C2=NNC(c3cccs3)=Nc3ccc(OC)cc32)cc1
COc1ccc(-n2nnnc2-c2cnc(N3CCCC3)nc2C(F)(F)F)cc1
Cc1cc(C)n(-c2ncccc2[N+](=O)[O-])n1
O=[N+]([O-])c1cc2ncccc2c2ncccc12
COc1ccc(/C=C(\C#N)C(=O)N2COCC2(C)C)cc1
COc1ccc(NC(=O)CN(C)S(=O)(=O)c2ccc(C)cc2)c([N+](=O)[O-])c1
C=CCc1cccc2cc(C(=O)Nc3ccc(NC(C)=O)cc3)c(=O)oc12
COC(=O)c1cc(NC(=O)Nc2cc(OC)ccc2OC)cc(C(=O)OC)c1
N=C1/C(=C\c2ccc(Br)o2)C(=O)N=C2SC(CC(=O)N3CCCCC3)=NN12
COc1ccc(/C=C2\N=C(C(C)(C)C)OC2=O)c(OC)c1
O=C(c1ccccc1F)N(Cc1cccs1)C1CCS(=O)(=O)C1 (stereo not given)
Cc1ccc(C(=O)Nc2ccc(Cl)cc2C(F)(F)F)c(Cl)c1
CCC1=[N+]([O-])C(C)(/C(C)=N\O)N(O)C1(C)C (stereo not given)
COc1cc(NC(=O)c2[nH]c(C)c(C(C)=O)c2C)cc(OC)c1OC
COc1ccc(C2SCCN2S(=O)(=O)c2ccccc2)cc1 (stereo not given)
COc1ccc(NC(=O)C2Cc3c(-c4ccc(Cl)cc4)ccnc3O2)cc1 (stereo not given)
O=C(O)CC1S/C(=N/N=C/c2ccc(-c3ccccc3[N+](=O)[O-])o2)NC1=O (stereo not given)
CCN1C(=O)/C(=C\c2ccc(-c3ccc([N+](=O)[O-])cc3OC)o2)SC1=Nc1cccc(C(=O)O)c1
Nc1ccc2c(c1)OCCOCCOCCOCCOCCO2
CCCOc1ccc(C(C)=O)cc1CC(C(N)=O)C(N)=O
COc1ccc2c(c1)Cc1sc(NC(=O)c3ccccc3)nc1-2
NC(=O)c1nsc(C(=O)N(c2ccccc2)C(C(=O)NCC2CCCO2)c2ccc3ncccc3c2)c1N (stereo not given)
O=C(Nc1ccc(S(=O)(=O)Nc2ncccn2)cc1)C1CC(=O)N(c2ccc(Cl)cc2)C1 (stereo not given)
CCOC(=O)C1CCCN(C(=O)c2ccc(S(=O)(=O)Nc3ccccc3OC)cc2)C1 (stereo not given)
O=C(NCCc1ccccn1)C1CCCN1S(=O)(=O)c1ccc(Cl)cc1 (stereo not given)
Cn1c(SCC(=O)Nc2ccc3c(c2)OCCO3)nnc1-c1ccncc1
CCOC(=O)c1cccc(P(C)(C)=O)c1
COc1ccccc1NC(=O)c1ccc(NC(=O)C2COc3ccccc3O2)cc1 (stereo not given)
C=CC[n+]1c(-c2ccc(Cl)cc2Cl)csc1Nc1c(C)n(C)n(-c2ccccc2)c1=O
S=C(Nc1cccnc1)Nc1cccc2cnccc12
CCN(C(=S)Nc1cccnc1)c1cccc2ccccc12
O=c1c2ccccc2nnn1CSc1nc2ccccc2c(=O)n1CCCO
O=C(NC(=S)Nc1ccccc1N1CCCC1)c1ccco1
Cc1cc2c(OCC(O)CNC3CCCCC3)cccc2[nH]1 (stereo not given)
CC1=CS(=O)(=O)CC1Sc1ncn[nH]1 (stereo not given)
COc1cccc(CNc2cccc3cccnc23)c1O
Oc1ccc(CNc2ccccc2O)cc1
Cc1ccccc1N(C(=O)c1snc(C(N)=O)c1N)C(C)C(=O)NC1CCCCC1 (stereo not given)
CC(=O)Nc1ccc(NCc2ccc(C)s2)cc1
CCOc1c(O)ccc(/C=C2\SC(=S)NC2=O)c1[N+](=O)[O-]
Cc1ccc(Cl)c(OCC(=O)Nc2cc(S(=O)(=O)N3CCOCC3)ccc2N2CCCC2)c1
COc1ccc(CN(C(=O)CN2C(=O)NC3(CCC(C)CC3)C2=O)C(C)Cc2cccs2)cc1 (stereo not given)
c1ccc(-c2nc(N3CCOCC3)c3ccccc3n2)nc1
CCc1nnc(NC(=O)COc2ccc3c(c2)OCO3)s1
CN1CCCCc2c1nc1ccccc1c2N (tested in a mixture with another compound)
COc1cc(/C=C/C(=O)OCC(=O)NNC(=O)c2cc(Cl)ccc2OC)ccc1O
Cc1cc(OCC(=O)Nc2ccccc2N2CCCCC2)ccc1C(C)C
COc1ccccc1/C=N/Nc1cc(C)nc(N2CCOCC2)n1
FC(F)(F)c1ccc(N/N=C/c2cccnc2)nc1
N#Cc1cc(-c2ccccc2)cnc1Sc1ccc(Cl)cc1
CN1CC2(Cc3c1ccc1ccccc31)C(=O)OC(C)(C)OC2=O
Cc1cc(=O)cc(C)n1-c1ccc(O)cc1
CC1=NOC(=O)/C1=C\c1ccc(-c2ccc(Cl)c(C(=O)O)c2)o1
CSc1ncccc1C(=O)OCC(=O)N1CC2(C)CC1CC(C)(C)C2 (stereo not given)
Cn1c(=O)cc(SCC(=O)N2CCOCC2)c2ccc(Cl)cc21
O=S(=O)(Nc1nc(-c2ccco2)c(-c2ccco2)s1)c1ccc(F)cc1F
O=C(COC(=O)c1cc(S(=O)(=O)N2CCOCC2)ccc1F)c1ccc[nH]1
CCN(CC)C(=O)c1cc([N+](=O)[O-])cc2c1-c1ccc([N+](=O)[O-])cc1C2=C(C#N)C#N
CC(=O)c1cc(-c2ccccc2)n(CC(=O)NC2CCCCC2)c1C
COc1ccc(-c2c3c(nc4sc(C(=O)Nc5cc(C)on5)c(N)c24)CCC3)cc1
N=C1SCC(=O)N1c1ncc(Cc2cccc(Cl)c2)s1
Cc1cccc(OCCC(=O)Nc2ccccc2C(N)=O)c1
CCOC(=O)c1cc(-c2ccc(F)cc2)nc2c1c(=O)[nH]c(=O)n2Cc1ccccc1
Cc1c(C)n(Cc2ccccc2)c2ccc(C(=O)OCCCN(C)C)cc12
CCOC(=O)c1c(C)[nH]c(C)c1C(=O)COC(=O)[C@@H]1CCCN1S(=O)(=O)c1ccc(Cl)cc1
Cc1cc(=O)n(Cc2ccccc2)c(O)c1C#N
COC(=O)c1c(SCC(=O)Nc2ccc(C)c(C)c2)nc(=O)[nH]c1C
CCn1cnc2c1c(=O)n(CC(=O)O)c(=O)n2Cc1ccccc1
COc1ccc(S(=O)(=O)N(C)CC(=O)NCCN2CCOCC2)cc1Cl
c1ccc(CCN2CN=C(Nc3nc4ccccc4s3)NC2)cc1
O=C1CC2(CCCCC2)CC(=O)N1CCc1ccccc1
Nc1ccc(N=Nc2ccccc2O)c(N)c1
O=C(OCc1ccc(Cl)c(Cl)c1)c1cccnc1Cl
CCN1CCN(CCCNC(=O)c2ccc3c(c2)NC(=O)/C(=C\c2cccc(C)c2)S3)CC1
O=C(CN1CCOCC1)Nc1ccc(Oc2ccccc2)cc1
O=C(O)C=C1C2CC3CC(C2)CC1C3
COC(=O)CC1=NN(c2ccc(OC)cc2)C(=O)/C1=C\c1ccc(Cl)cc1
Nc1nonc1C(=O)N/N=C/c1cc2c(cc1[N+](=O)[O-])OCO2
CC(C)(C)C(=O)NC1CC2CCCC(C1)N2C(=O)Nc1ccc(Cl)cc1 (stereo not given)
COc1ccc2c(C#N)c3ccccn3c2c1
COc1ccc(-c2cn[nH]c2N)cc1
CN(C)CCCN1C(=O)c2cccc3c([N+](=O)[O-])ccc(c23)C1=O
O=C1CC(=O)Nc2cc(S(=O)(=O)Nc3ccc(Cl)c(C(F)(F)F)c3)ccc2N1
COc1ccc(NS(=O)(=O)c2cccc(C(=O)N3CCCCCC3)c2)cc1
